Hits are enriched below; roughly 0.59% of the tested compounds scored in any of these assays.
UGM FP inh: Mtb UDP-galactopyranose mutase inhibition | inhibition, % at 10 µM | purified UGM, fluorescence polarization probe displacement | P9WIQ1 | 320,000 compounds, 0.06% hits; in the data active = inhibition above about 10%, passing the limit was not always enough; inconclusive = no clear call, values can overlap the other calls
Mtb bLac sens: beta-lactam sensitization of Mtb H37Rv; M. tuberculosis H37Rv growth with meropenem, percent inhibition; inhibition, % at 25 µM; 330,000 compounds, 0.27% hits; AID 434955; call rule not given here;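 note: growth measured after seven days incubation then overnight dye step; 0% = bacteria only wells and 100% = bacteria with antibiotic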
Rv3671c protease: Rv3671c (M. tuberculosis) protease inhibition. P9WHR9. inhibition, % at 5.96 µM. 320,000 compounds, 0.048% hits; in the data active = inhibition above about 38%;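 note: extracellular domain of Rv3671c used as enzyme; 0% = enzyme with DMSO and 100% = no enzyme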
Target sequence (P9WHR9 whole entry, looked up, the tested form may be a part): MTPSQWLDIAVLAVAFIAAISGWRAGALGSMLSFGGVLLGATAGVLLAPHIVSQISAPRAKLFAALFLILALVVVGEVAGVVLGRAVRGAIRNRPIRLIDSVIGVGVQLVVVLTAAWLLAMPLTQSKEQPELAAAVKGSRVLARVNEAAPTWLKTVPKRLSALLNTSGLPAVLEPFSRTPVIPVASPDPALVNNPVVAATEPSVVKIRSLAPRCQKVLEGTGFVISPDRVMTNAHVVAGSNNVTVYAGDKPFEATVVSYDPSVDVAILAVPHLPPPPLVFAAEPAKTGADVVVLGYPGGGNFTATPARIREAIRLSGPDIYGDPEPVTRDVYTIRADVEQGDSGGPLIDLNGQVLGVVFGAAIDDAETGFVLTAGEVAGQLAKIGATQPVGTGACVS
Mtb hypoxia inh: inhibitors of hypoxia-regulated fluorescent reporter in Mycobacterium tuberculosis | 300,000 compounds, 0.1% hits | fluorescence inhibition, % (no concentration beside the values) | M. tuberculosis hypoxia-regulated fluorescent reporter, fluorescence | AID 1159583; in the data active = fluorescence inhibition mostly above about 23%, no sharp cut-off; inactive = mostly below about 17%
DUSP3 inh: DUSP3 (human) phosphatase inhibition; 290,000 compounds, 0.52% hits; recombinant VHR phosphatase, pNPP absorbance; AID 1654; inhibition, % at 13.3 µM; P51452; in the data active = inhibition above about 50%
Active calls of the source: *; ? = inconclusive; . = no result shown.

SMILES | UGM FP inh | Mtb bLac sens | Rv3671c protease | Mtb hypoxia inh | DUSP3 inh
COc1ccccc1N1CCN(C2CCCN(C(=O)Cn3cccn3)C2)CC1 (stereo unspecified) | 0.4 | -10.0 | 1.2 | 4.4 | 0.9
O=C(Nc1ccc(N2CCOCC2)c(Cl)c1)c1cccc(-n2cnnc2)c1 | -0.6 | 1.0 | 5.5 | -5.6 | 22.6
CCOC(=O)c1c(S(=O)(=O)Nc2ccc(C)cn2)c(C)n(C)c1C | 0.2 | 0.9 | -5.2 | -6.9 | 51.2*
CCc1ccccc1NC(=O)c1ccc2nc(N3CCOCC3)sc2c1 | 1.4 | 9.1 | 3.6 | -1.5 | 9.5
Cc1c(C(=O)N2CCCCC2)c(S(=O)(=O)N(C)Cc2ccco2)c(C)n1C | -0.3 | -0.4 | 6.1 | 18.2 | -22.1
CCCc1cc(C(=O)Nc2ccc(C(=O)c3ccc(F)cc3)cc2)n(C)n1 | 0.9 | 93.4 | -27.6 | -2.6 | 6.2
COc1ccc(N=NC2=C(O)CC(C)(C)CC2=O)c(OC)c1 | -2.2 | -1.8 | -5.8 | 17.9 | 52.9*
Cc1ccc(C#N)c(SCCN2CCCCC2)n1 | 0.5 | 3.1 | . | 5.9 | 52.0*
O=S(=O)(c1ccc(F)cc1)N1CN(Cc2ccco2)c2nc3ccccc3nc21 | -1.0 | -3.3 | 4.0 | 1.2 | 51.6*
CN(C)CCOc1ccc(-c2c(-c3ccsc3)sc3ccccc23)cc1 | 0.2 | 100.0 | 5.9 | . | .
CCOC(=O)c1c(NC(=O)CN2C(=O)NC3(CCCCC3C)C2=O)sc(C(=O)N(C)C)c1C (stereo unspecified) | -1.1 | -0.5 | -1.2 | 4.9 | .
CCC1Oc2ccc(C)cc2N(CC(=O)NCCCN2CCCCC2C)C1=O (stereo unspecified) | 0.2 | -3.8 | -7.6 | . | 57.9*
O=C(O)c1cc(C(=O)C2CC2)c[nH]1 | 2.1 | -3.6 | 4.4 | -6.7 | 2.5
COc1ccc(N2CCN(C3CCCN(S(=O)(=O)c4ccc(C)cc4C)C3)CC2)cc1 (stereo unspecified) | -1.0 | 96.4 | 1.0 | -0.6 | 56.7*
CCCCc1nnc(NC(=O)CSCc2cc(=O)n3cc(C)sc3n2)s1 | 3.9 | -7.9 | -17.9 | 5.4 | 55.7*
CCN(C(=O)CN1C(=O)S/C(=C\c2cccc(OC)c2)C1=O)C1CCS(=O)(=O)C1 (stereo unspecified) | -0.4 | -3.7 | -0.6 | -10.4 | 52.3*
CCc1ccc(-c2nc(-c3ccncc3)no2)cc1 | -0.7 | 36.8 | 7.0 | . | 57.1*
O=C(Oc1ccc(OC(=O)c2ccncc2)cc1)c1ccncc1 | -3.9 | 12.2 | 0.5 | 37.3* | .
CCC(C(=O)OC)n1c(-c2ccccc2)nc2ccccc2c1=O (stereo unspecified) | 1.4 | 6.2 | -3.0 | 12.0 | 31.2
Cc1ccc(/C=C/C(=O)Nc2nccs2)o1 | 2.4 | 1.5 | 2.5 | 10.9 | -3.9
Cc1cc(O)c(C=O)c2c1C(=O)Oc1c(CO)c(O)c3c(c1O2)C(O)OC3=O (stereo unspecified) | 4.3 | -6.7 | 56.7* | . | 12.0
CCN1CCN(C(CNS(=O)(=O)c2ccc(C)cc2)c2cccnc2)CC1 (stereo unspecified) | -0.4 | -10.9 | 1.5 | -0.1 | 51.1*
N#C/C(=C\C=C\c1ccccc1)c1nc(-c2ccc3c(c2)OCO3)cs1 | 19.5* | 56.0 | 0.9 | . | 10.2
Cc1ccc(OCC(=O)NC(C)c2ccc(Cl)c(Cl)c2)c([N+](=O)[O-])n1 (stereo unspecified) | 0.6 | -1.5 | -2.9 | -2.2 | 52.0*
O=C(Nc1ccc(N2CCOCC2)cc1)c1ccc2nc(-c3ccco3)c(-c3ccco3)nc2c1 | . | 11.2 | -13.6 | 3.9 | 7.2
SMILES | UGM FP inh | Mtb bLac sens | Rv3671c protease | Mtb hypoxia inh | DUSP3 inh
Cc1ccc(C)c(N2CCN(C(=O)c3cc4ccccn4n3)CC2)c1 | 26.9* | 7.3 | 3.6 | -0.8 | -1.0
COc1ccc(NC(=O)c2ccccc2[N+](=O)[O-])cc1 | 1.5 | 2.4 | 7.3 | -1.1 | 55.4*
O=C(CN1CCN(c2ccccc2O)CC1)NC(c1ccccc1)c1ccccc1 | 1.6 | 1.0 | 0.3 | 1.9 | 17.7
Cc1ccccc1Cc1c(C)nc2nc(SCC(=O)NCCCN3CCCCC3)nn2c1C | -0.2 | -5.4 | -0.1 | -3.0 | 57.6*
Cc1ccc(/C=C/C(=O)Nc2nnc(SCc3ccc(C#N)cc3)s2)o1 | 0.6 | 4.2 | -8.5 | -0.6 | 59.9*
C(=N\N1CCOCC1)/c1ccsc1 | 1.7 | -1.8 | -5.5 | . | 57.3*
COc1ccc(CNc2nc3ccccc3n2C)c(OC)c1 | 4.1 | 19.8 | 3.8 | 7.1 | -8.6
CC(C)CNS(=O)(=O)c1ccc(CCC(=O)NC2CCCC2)cc1 | -2.1 | -3.0 | 0.6 | 13.0 | 51.7*
CN(C)c1ccc2nc3ccc(=[N+](C)C)cc-3sc2c1 | 4.6 | 93.5 | -32.5 | 99.4* | 10.8

Assay outcomes from PubChem.
